# From PubChem
# The list is not random: actives were taken first. Their share in the collection is about 3.6%.
# mHTT-CaM PPI inh: disrupts binding of mutant huntingtin to calmodulin | AlphaScreen His-mHTT/GST-CaM binding, luminescence | inhibition, % at 15 µM | 190,000 compounds, 3.6% hits;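 note: 0% = both proteins with DMSO and 100% = one protein alone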
# Target sequence (P42858 whole entry, looked up, stated change not applied): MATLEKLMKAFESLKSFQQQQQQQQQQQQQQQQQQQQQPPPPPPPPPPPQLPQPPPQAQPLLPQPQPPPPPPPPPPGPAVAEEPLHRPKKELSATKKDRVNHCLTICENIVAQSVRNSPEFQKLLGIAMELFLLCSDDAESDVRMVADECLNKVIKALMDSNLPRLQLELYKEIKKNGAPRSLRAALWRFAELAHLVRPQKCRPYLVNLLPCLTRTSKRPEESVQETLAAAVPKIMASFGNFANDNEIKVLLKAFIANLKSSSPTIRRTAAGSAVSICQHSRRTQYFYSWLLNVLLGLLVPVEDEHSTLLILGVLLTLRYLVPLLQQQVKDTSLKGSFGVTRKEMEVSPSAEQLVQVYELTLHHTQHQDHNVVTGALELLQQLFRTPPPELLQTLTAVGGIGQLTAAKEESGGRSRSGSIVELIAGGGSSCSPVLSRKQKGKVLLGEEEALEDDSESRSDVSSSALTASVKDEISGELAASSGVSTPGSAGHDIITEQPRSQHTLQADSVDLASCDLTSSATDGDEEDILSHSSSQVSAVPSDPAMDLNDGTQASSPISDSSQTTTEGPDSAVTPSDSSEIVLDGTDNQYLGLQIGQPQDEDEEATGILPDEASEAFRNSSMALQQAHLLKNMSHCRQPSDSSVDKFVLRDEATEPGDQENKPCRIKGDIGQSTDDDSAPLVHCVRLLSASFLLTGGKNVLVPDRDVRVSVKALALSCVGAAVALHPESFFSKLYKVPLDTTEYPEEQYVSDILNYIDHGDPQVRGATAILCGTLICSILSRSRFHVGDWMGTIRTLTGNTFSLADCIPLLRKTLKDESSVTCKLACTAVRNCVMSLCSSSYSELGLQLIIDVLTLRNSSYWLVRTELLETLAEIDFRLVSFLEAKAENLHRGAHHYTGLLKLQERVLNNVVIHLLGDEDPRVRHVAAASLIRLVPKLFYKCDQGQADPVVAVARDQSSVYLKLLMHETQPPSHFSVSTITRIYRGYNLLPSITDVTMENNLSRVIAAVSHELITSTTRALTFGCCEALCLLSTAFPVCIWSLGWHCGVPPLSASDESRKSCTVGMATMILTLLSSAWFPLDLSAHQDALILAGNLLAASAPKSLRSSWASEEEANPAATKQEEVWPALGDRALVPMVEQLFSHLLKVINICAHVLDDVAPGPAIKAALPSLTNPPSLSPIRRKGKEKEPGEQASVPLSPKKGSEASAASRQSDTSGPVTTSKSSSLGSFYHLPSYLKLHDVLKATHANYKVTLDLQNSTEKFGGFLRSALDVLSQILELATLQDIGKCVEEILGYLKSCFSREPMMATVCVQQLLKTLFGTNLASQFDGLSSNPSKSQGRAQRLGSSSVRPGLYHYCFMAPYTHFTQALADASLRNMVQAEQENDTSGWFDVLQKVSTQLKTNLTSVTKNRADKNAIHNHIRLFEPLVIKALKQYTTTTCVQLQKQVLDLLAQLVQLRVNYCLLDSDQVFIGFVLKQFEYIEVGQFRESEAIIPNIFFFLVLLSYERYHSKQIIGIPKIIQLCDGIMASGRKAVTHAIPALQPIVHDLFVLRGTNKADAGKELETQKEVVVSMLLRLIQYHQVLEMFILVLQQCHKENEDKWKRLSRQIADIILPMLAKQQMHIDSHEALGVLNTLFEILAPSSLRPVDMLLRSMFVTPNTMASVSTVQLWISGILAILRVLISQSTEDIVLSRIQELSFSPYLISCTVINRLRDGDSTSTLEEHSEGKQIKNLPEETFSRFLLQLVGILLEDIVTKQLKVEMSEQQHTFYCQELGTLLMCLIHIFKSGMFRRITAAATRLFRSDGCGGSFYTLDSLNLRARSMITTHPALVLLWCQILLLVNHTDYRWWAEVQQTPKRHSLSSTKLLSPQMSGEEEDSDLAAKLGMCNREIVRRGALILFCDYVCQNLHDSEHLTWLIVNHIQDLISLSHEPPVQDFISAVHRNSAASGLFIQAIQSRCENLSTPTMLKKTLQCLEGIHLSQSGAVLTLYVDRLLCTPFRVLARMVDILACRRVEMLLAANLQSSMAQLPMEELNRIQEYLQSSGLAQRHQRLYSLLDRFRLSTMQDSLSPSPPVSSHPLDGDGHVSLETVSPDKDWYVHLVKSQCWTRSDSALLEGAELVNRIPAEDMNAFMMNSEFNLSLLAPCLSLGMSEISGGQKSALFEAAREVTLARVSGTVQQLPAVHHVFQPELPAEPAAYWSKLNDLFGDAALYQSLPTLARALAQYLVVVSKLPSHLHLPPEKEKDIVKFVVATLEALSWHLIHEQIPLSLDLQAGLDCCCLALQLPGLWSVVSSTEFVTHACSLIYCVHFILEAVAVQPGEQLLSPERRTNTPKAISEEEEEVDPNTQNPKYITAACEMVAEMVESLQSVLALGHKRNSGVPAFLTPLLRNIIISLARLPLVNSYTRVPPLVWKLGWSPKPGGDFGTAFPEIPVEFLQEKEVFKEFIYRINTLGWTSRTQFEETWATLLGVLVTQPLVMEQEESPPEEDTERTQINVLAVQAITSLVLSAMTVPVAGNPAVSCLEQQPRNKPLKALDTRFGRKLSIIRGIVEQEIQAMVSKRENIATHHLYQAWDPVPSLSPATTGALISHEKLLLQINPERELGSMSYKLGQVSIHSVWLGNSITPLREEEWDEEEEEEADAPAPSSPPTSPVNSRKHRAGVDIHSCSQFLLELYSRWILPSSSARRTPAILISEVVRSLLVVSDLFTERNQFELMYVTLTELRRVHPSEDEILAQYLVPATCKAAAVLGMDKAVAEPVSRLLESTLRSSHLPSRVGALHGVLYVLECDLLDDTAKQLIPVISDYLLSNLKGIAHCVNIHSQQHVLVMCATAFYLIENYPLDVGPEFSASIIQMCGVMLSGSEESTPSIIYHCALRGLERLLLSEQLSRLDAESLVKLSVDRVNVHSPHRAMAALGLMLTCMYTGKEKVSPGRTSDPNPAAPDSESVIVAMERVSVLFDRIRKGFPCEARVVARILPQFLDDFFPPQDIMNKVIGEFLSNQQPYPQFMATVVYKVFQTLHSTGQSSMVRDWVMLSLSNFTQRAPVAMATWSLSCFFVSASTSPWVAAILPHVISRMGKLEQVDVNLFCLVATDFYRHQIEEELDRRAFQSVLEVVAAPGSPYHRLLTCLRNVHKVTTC
# Pf apPOL inh: Pf-apPOL DNA polymerase inhibition. Recombinant Pf-apPOL, molecular beacon fluorescence, 1.5 h. inhibition, % at 10 µM. 210,000 compounds, 0.25% hits. AID 1794808
# Starred values were filed as active, the others as inactive; . = no result given. Cut-off read from the data, not from the text of the source: active = inhibition above about 50%; inactive = the rest.
SMILES,mHTT-CaM PPI inh,Pf apPOL inh
Cc1cc(C)c(C)c(S(=O)(=O)N2CCCC2)c1C,-18,-5
Oc1ccc2ccccc2c1N=Nc1ccccc1,84*,.
O=C(Nc1cccc(F)c1)N1CCC2(CC1)Nc1ccccc1-n1cccc12,71*,2
Cc1c(C)n(CC(O)CNC(C)c2ccccc2)c2ccccc12 (configuration not stated),31,-4
CNC(=O)c1ccc(Nc2nnc(-c3ccc(O)cc3)c3ccccc23)cc1,16,3
COc1cccc(C(=O)N2CCN(C(=O)COc3ccccc3)CC2)c1,-5,0
COc1ccc(NC(=O)/C=C/c2ccc(Cl)cc2)cc1,.,-9
COc1ccc(C=C2Oc3cc(C)cc(O)c3C2=O)c(OC)c1OC,75*,-5
COc1cc(-c2c(C#N)c(N)nc3sc(C(N)=O)c(N)c23)cc(OC)c1OC,65*,-5
CCOC(=O)[C@]12Cc3c(cc(OC)c(OC)c3OC)[C@H]1N(Cc1ccccc1)C(=O)c1cc(F)c(F)cc12,8,0
Cc1ccc2[nH]cc(CCN3CC(C(=O)Nc4ccc(F)c(Cl)c4)CC3=O)c2c1 (configuration not stated),54*,1
CCn1c(C2CCN(C(=O)Nc3ccc(C)c(F)c3)C2)nc2cccnc21 (configuration not stated),-2,0
COc1ccccc1/C=C/CN1CCN(c2ccccc2)CC1,32,-4
Cn1cc(C(=O)N2CCN(c3ccccn3)CC2)c2cccnc21,-10,0
CCCCOc1ccccc1NC(=O)c1ccc(C)c(C)c1,-62,-4
CSc1nnc2c(n1)OC(/C=C/c1ccco1)Nc1ccc(Br)cc1-2 (configuration not stated),92*,-3
O=C(COc1ccc(Cl)cc1)Nc1ccc(S(=O)(=O)N2CCCC2)cc1,-4,-7
Cc1cccc(-c2noc(C3CCCN3C(=O)COc3ccc(Cl)cc3C)n2)c1 (configuration not stated),76*,-4
O=C(Nc1cccn2c(C3CCC3)nnc12)c1ccccn1,61*,-8
O=[N+]([O-])c1cccc(S(=O)(=O)NCCSc2nc3ccccc3s2)c1,14,-6
CCC(C)C(NC(=O)c1ccccc1NC(=O)c1ccccc1)C(=O)O (configuration not stated),2,-8
Cc1cnc(NS(=O)(=O)c2ccccc2)c(C)n1,.,-6
C[C@@H](c1ccccc1)N1C[C@@H](COCc2ccccc2)Oc2cc(N3CCC[C@H]3C(N)=O)ccc2S1(=O)=O,16,-5
COc1ccccc1C(=O)N1CC(C)C(c2nc(-c3ccncc3)no2)C1 (configuration not stated),2,6
CCn1c(N2CCC(C(=O)Nc3ccc(OC)c(OC)c3)CC2)cc(=O)n(C)c1=O,62*,-1
SMILES,mHTT-CaM PPI inh,Pf apPOL inh
Cc1nc2ccccn2c1-c1csc(NCc2ccccc2)n1,36,-3
CC(=O)N1CCc2[nH]c3ccc(C(=O)N4CCOCC4)cc3c2C1,36,-1
O=C(NCCCN1CCCC1)c1cc2cn(C3CCCC3)cc2s1,16,10
O=[N+]([O-])c1cccnc1N1CCOCC1,-6,-8
CC1Cc2ccccc2N1C(=O)c1ccc(N2CCCCC2)c([N+](=O)[O-])c1 (configuration not stated),63*,1
Cn1nc(C(F)(F)F)cc1-c1ccc(NC(=O)Nc2cccc(C(F)(F)F)c2)s1,.,4
O[C@@H]1C[C@H](c2ccc(Cl)cc2)N(CC2CCCCC2)C[C@H]1n1cc(C2CC2)nn1,-11,1
Clc1ccc(-c2cc3n(c2)CCn2cccc2-3)cc1Cl,100*,-7
COc1ccc(CNC(=O)Cc2ccccc2)cc1OC,-3,6
CCCC(=O)Nc1c(Cl)nc(C)c(Cl)c1C,-6,-3
Cc1oc(C2CCN(C(=O)Cc3c(F)cccc3Cl)CC2)nc1C(=O)N(C)C,-11,-4
CN(C)C(=S)NC(=O)C12CC3CC(C1)CC(c1ccccc1)(C3)C2,3,2
CC(=O)Nc1nonc1N1C(=N)S/C(=C\c2ccc(-c3cccc(C(F)(F)F)c3)o2)C1=O,56*,-13
O=C(NC(=S)Nc1cc(-c2ccccc2)[nH]n1)c1ccccc1,.,2
COCCCNC(=O)C1CCN(c2ncccc2-c2nc(-c3cccc(F)c3)no2)CC1,-4,-4
CCSc1ccc(Cc2nnc(NC(=O)c3cccs3)o2)cc1,57*,-221
CC1(C)CC(=O)c2cn(-c3ccc(Cl)cc3)c(=N)c(C#N)c2C1,-6,1
O=C(Nc1cccc(Cl)c1)c1cc(S(=O)(=O)NCCc2ccccc2)ccc1F,51*,-4
CC1=CC(=NS(=O)(=O)c2ccc([N+](=O)[O-])cc2)C=C(C)C1=O,67*,1
CCC(C)C1N=C2c3ccccc3N=C(SCC#N)N2C1=O (configuration not stated),-1,-1
O=C(NCc1cccs1)C1C2C=CC3(CN(Cc4cccnc4)C(=O)C13)O2 (configuration not stated),-2,-2
CN1CCCc2cc(CCNC(=O)C(=O)NCc3cccs3)ccc21,17,-1
COc1ccc(S(=O)(=O)N2c3cc(F)ccc3CCC2C)cc1OC (configuration not stated),-13,-8
Cc1ccccc1CNC(=O)c1csc(-c2ccc(C)n2C)n1,82*,2
O=C(c1ccn2c(-c3ccccc3Br)nnc2c1)N1CCCCCC1,9,-6
SMILES,mHTT-CaM PPI inh,Pf apPOL inh
Cc1c(F)cccc1NC(=O)c1cnc(-c2ccccc2)nc1-c1ccncc1,-8,-1
Cc1ccc(C2Oc3ccccc3C3=C2C(c2ccc(F)cc2)n2ncnc2N3)cc1 (configuration not stated),3,2
COc1ccc(NC(NC(=O)c2cccs2)C(=O)c2ccccc2)cc1 (configuration not stated),40,-1
Cn1nc(-c2nc(C3CC3)no2)c2c1CCN(C(=O)Nc1ccccc1)C2,12,0
COc1cc(C=CC2=NNC(=O)CC2)cc(OC)c1OC,.,-12
COc1ccc(N2CCN(c3ncc4c(n3)CCN(Cc3ccccc3C)C4)CC2)cc1,10,-2
Nc1nc(-c2ccc3c(c2)OCO3)cs1,8,1
O=C(c1ccccc1)N1CCCC2(C1)Nc1ccccc1NC2=NC1CCCC1 (configuration not stated),32,2
CC1CCN(c2nccc(C(=O)N3CCN(c4cccc(Cl)c4)CC3)n2)CC1,11,-2
O=C(Cc1ccc(Cl)cc1)Nc1nnc(C2CC(=O)N(c3ccc(F)cc3)C2)o1 (configuration not stated),71*,-4
CC(=O)c1ccc(O)c2c1C1C=CCC1C(c1ccc(Cl)cc1)N2 (configuration not stated),64*,-7
O=C(c1ccc(F)cc1)N1CCCC(c2ccnc(Nc3cccc(F)c3)n2)C1 (configuration not stated),81*,0
COc1cccc2c1NC(c1ccc(Br)cc1)C1CC=CC21 (configuration not stated),58*,5
Cn1cc(CC(=O)Nc2ccc3cn[nH]c3c2)c2ccccc21,12,3
COc1ccc(CNC(=O)C2=C3CCCN3c3ccc(F)cc3S2(=O)=O)cc1,-1,0
NS(=O)(=O)c1ccc(C2CCCCC2)cc1,0,-4
COc1ccc(NC(=O)c2ccc(-c3cccc(Cl)c3C)o2)cc1,0,-2
Cc1ccc(C)c(CN2C(=O)C3(OCCCO3)c3ccccc32)c1,-22,-7
COc1ccc(Cl)cc1C(=O)Nc1ccc2oc(-c3cccnc3)nc2c1,4,-6
COCCCNC(=O)NC1(C(F)(F)F)Oc2ccccc2O1,-3,-2
